Among all 340,000 compounds or so, about 4,500 (1.3%) were called active. Roughly 5% stayed inconclusive and do not appear here. Calls follow the shape of the dose curve; as a rule, active = well fitted inhibition curve with a large enough effect; inconclusive = small, poorly fitted or top-dose-only effect, or another doubt; inactive = no such curve, though single readings can be large or run the other way. What follows is part of a selection rich in actives, with near analogues and random picks from the rest.
Biological target: DNA polymerase beta (Homo sapiens) (UniProt P06746)
Experiment: qHTS Assay for Inhibitors of DNA Polymerase Beta
Details: Pol beta primer extension/strand displacement, fluorescence kinetic; series mostly up to 114 µM; activity change, negative = inhibition: at the top concentration
In short: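 Homogeneous kinetic assay of primer extension and strand displacement by 10 nM Pol beta, preincubated 15 min at room temperature with compound before 50 nM substrate (final) was added. Read at 0 and 10 min; four-parameter Hill fit.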
% is scaled to controls: 0 for no effect and ±100 for the full control effect; potency is read from the fitted curve at half-maximal effect.

SMILES	activity change, negative = inhibition	Potency
Cc1ccc2nc(-c3ccncc3)cc(C(=O)Nc3ccc4c(c3)OCCO4)c2c1	10.7% (inactive)	
Cc1cccc(NC(=O)/C(=C\c2ccco2)NC(=O)c2ccccc2)c1	0.753% (inactive)	
O=C(CN1CCN(S(=O)(=O)/C=C/c2ccccc2)CC1)NC(=O)NCc1ccco1		25.1 µM (active)
CCc1cccc(C)c1Nc1c(-c2ccc(N(C)C)cc2)nc2ncccn12	-0.565% (inactive)	
CCN(CCCNC(=O)c1cc2c(=O)n(CC)c3ccccc3c2s1)Cc1ccccc1	33.1% (inactive)	
CCC(CC)C(=O)Nc1ccc(S(=O)(=O)Nc2nccs2)cc1	17.1% (inactive)	
NC(=O)c1ccc(NC(=O)COC(=O)C(Cc2ccccc2)NC(=O)c2ccccc2)cc1 (stereo not given)	21.6% (inactive)	
Nc1ccc(-c2sc(N)nc2-c2ccccc2)cc1	23.9% (inactive)	
CCOC(=O)c1c(NC(=S)NC(=O)/C=C/c2cccs2)sc(C)c1C	1.96% [at 57.1 µM] (inactive)	
O=C(c1cc2cc(Br)cc(Br)c2oc1=O)N1CCOCC1	7.01% (inactive)	
Cc1ccccc1C(=O)Nc1nnc(S(=O)(=O)N(C)c2ccc(Cl)cc2)s1	7.24% (inactive)	
COc1cccc(CNC(=O)CCc2nc(-c3ccc(C)cc3)no2)c1	0.0036% (inactive)	
CCc1ccccc1NC(=O)Cn1c(=O)n(-c2cccc(C)c2)c(=O)c2c1c1cc(OC)ccc1n2C	1.55% (inactive)	
O=C(O)C(c1ccccc1)N1C(=O)/C(=C\c2ccc(-c3cccc(Cl)c3)o2)SC1=S (stereo not given)		50.1 µM (active)
O=C(Cc1cccs1)Nc1nnc(SCc2ccc(F)cc2)s1	-18.1% (inactive)	
CCOC(=O)c1c(C)oc2nc(C)nc(N3CCN(c4ccc(OC)cc4)CC3)c12	-15.6% (inactive)	
CCCCOC(=O)CSc1ncnc2sc3c(c12)CCC(C)C3 (stereo not given)	19.6% (inactive)	
COc1ccccc1OCC(=O)Nc1nnc2n1CCS2	-20.4% (inactive)	
Oc1cccc(/C=N/Nc2ccc(Cl)nn2)c1O		39.8 µM (active)
COc1ccc(N2CCN(S(=O)(=O)c3ccc(-c4coc(C)n4)cc3)CC2)cc1		31.6 µM (active)
COc1ccc(OC)c(NC(=O)/C=C/c2ccc(C)o2)c1	11% (inactive)	
c1ccc(-c2cc(-c3nnc4sc(-c5ccccn5)nn34)[nH]n2)cc1		39.8 µM (active)
Cc1cccc(NC(=O)C2CC(=O)OC23CCCC3)c1 (stereo not given)		28.2 µM (active)
Cn1c(=O)oc2cc(S(=O)(=O)CCC(=O)NCCc3ccc(Cl)cc3)ccc21	0.302% (inactive)	
COC(=O)c1ccccc1NC(=O)C1CCN(C(=O)N2CCOc3ccccc32)CC1		89.1 µM (active)

SMILES	activity change, negative = inhibition	Potency
CC(C)(C)c1ccc(S(=O)(=O)Nc2ccc(O)c(Sc3nc4ccccc4s3)c2)cc1	-0.511% (inactive)	
CN1C/C(=C/c2cccs2)C(=O)/C(=C\c2cccs2)C1	3.47% (inactive)	
CCOc1ccccc1NC(=O)Cc1cccs1		10 µM (active)
COc1ccc2oc(C(=O)NCC(Cc3ccccc3)N(C)C)c(C)c2c1 (stereo not given)	22.1% (inactive)	
N#Cc1ccccc1CN1C(=O)S/C(=C/c2cccn2-c2cccc(C(=O)O)c2)C1=O		11.2 µM (active)
Cc1ccc(-c2nc3ccccn3c2Nc2c(C)cccc2C)o1	26.6% (inactive)	
COc1ccc(C2CC(c3ccccc3)=NN2C(=O)COC(=O)COc2ccccc2)cc1 (stereo not given)	-1.43% (inactive)	
CC1CCN(S(=O)(=O)c2ccc3c(ccn3CCC(=O)NCc3ccc(N(C)C)cc3)c2)CC1	-2.55% (inactive)	
Cc1cc(C)c(OCC(=O)N/N=C/c2ccco2)c(C)c1	3.54% (inactive)	
Cc1cccc(N2CCN(S(=O)(=O)c3ccc4[nH]c5c(c4c3)CCCCC5)CC2)c1C	5.75% (inactive)	
Cc1cccc(Cn2c(SCc3ccc(C(=O)N4CCC(C)CC4)cc3)nc3ccncc32)c1	19.7% (inactive)	
CCc1ccccc1N(C)C(=O)C1CCCN(c2ncnc3onc(-c4ccc(F)cc4)c23)C1 (stereo not given)	-20.2% (inactive)	
CC1CN(C(=O)N2CCC(C(=O)NCc3cccs3)CC2)c2ccccc2O1 (stereo not given)	-7.1% (inactive)	
Cc1cc(C)nc(N2CCN(c3ncnc4c3oc3ccccc34)CC2)n1	2.21% (inactive)	
COc1ccc(NC(=O)c2sc3nc[nH]c(=O)c3c2C)cc1	2.14% (inactive)	
CCOc1ccc(OCC)c(NC(=O)CN(c2ccc(C)cc2)S(=O)(=O)c2c(C)n[nH]c2C)c1	6.89% (inactive)	
COc1cc(OC)c(C2C=C(C(=O)O)Nc3ncnn32)cc1OC (stereo not given)	31.7% (inactive)	
Cc1c(C(=O)N2CCCC2)oc2c1-c1nn(CC(=O)NCc3ccc(OC(C)C)cc3)cc1CC2	2.91% (inactive)	
COc1ccc(N2CCN(S(=O)(=O)c3ccc4c(c3)N(C(C)=O)CCO4)CC2)cc1	-5.9% (inactive)	
CCc1ccc(NC(=O)c2sc3nc4c(cc3c2N)CN(CC)CC4)cc1	-13.7% (inactive)	
O=C1CCCC(O)=C1N=Nc1ccc2ncsc2c1		35.5 µM (active)
Cc1ccc(NC(=O)CSc2nc3c([nH]c4ccccc43)c(=O)n2-c2ccccc2)cc1Cl	3.88% (inactive)	
O=S(=O)(NCCNS(=O)(=O)c1ccccc1)c1ccccc1	-13.9% (inactive)	
Cc1cccc(C)c1-n1c(C)cc(/C=C2\C(=O)NN(c3ccccc3)C2=O)c1C	-1.38% (inactive)	
COc1cccc(/C=N/NC(=O)c2[nH]nc3c2CCc2ccccc2-3)c1O		8.91 µM (active)

— PubChem BioAssay AID485314 (National Center for Advancing Translational Sciences (NCATS), 2010)
